From PubChem BioAssay
Hits are enriched below; roughly 19% of the tested compounds scored in any of these assays.
TDP1 cell CPT: DT40-hTDP1 cell growth loss with CPT. 420,000 tested, 12% active. Potency, µM (highest dose often 46.2 µM), without a hit: at the highest dose activity change, negative = growth inhibition, actives largely listed as inhibitors. chicken DT40 Tdp1-/-;hTDP1 cells + 20 nM CPT, ATP luminescence, 48 h; further: nearly all actives have a fitted effect of over 55% in size
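Cell growth measured by CellTiter-Glo luminescence after a minimum 48 h, 37 C compound exposure with 20 nM CPT in Tdp1-knockout DT40 cells stably expressing hTDP1, seeded 400/well; qHTS titration format.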
TDP1 cell noCPT: qHTS for Inhibitors of human tyrosyl-DNA phosphodiesterase 1 (TDP1): qHTS in cells in absence of CPT; DT40 Tdp1-/- hTDP1 cells, no CPT, ATP luminescence, 48 h; Potency, µM (series often up to 46.2 µM), for the others: top-dose activity change, negative = growth inhibition, actives largely listed as inhibitors; 420,000 tested, 15% active; further: nearly all actives have a fitted effect of over 55% in size
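Luminescent ATP content (CellTiter-Glo) served as the growth readout. Knockout chicken DT40 cells expressing human TDP1 were exposed to compounds without camptothecin for a minimum 48 hr at 37 °C.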
KB-3-1 tox: kills parental KB-3-1 adenocarcinoma cells. KB-3-1 viability, CellTiter-Glo ATP luminescence, 72 h. Potency, µM (doses to about 46.1 µM), actives largely listed as cytotoxic. 400,000 tested, 1.4% active; further: nearly all actives have a fitted effect of over 60% in size
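Multi-concentration cytotoxicity screen in KB-3-1 cells grown in DMEM lacking phenol red with 10% FBS. After 72 h at 37 °C with compound, ATP-dependent luminescence was recorded.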
HT1080-NT tox: kills 2HG-producing HT-1080-NT fibrosarcoma cells; HT-1080-NT fibrosarcoma viability, CellTiter-Glo ATP luminescence, 48 h; Potency, µM (top dose mostly 46.1 µM), for the others: at the top dose activity, negative = less viability, actives largely listed as cytotoxic; 360,000 tested, 1.6% active;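 further: NT is the 2HG producing partner of a matched IDH1 knockdown line; 0% = DMSO-treated cells and -100% = media-only wells without cells; nearly all actives have a fitted effect of over 55% in size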
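Viability by CellTiter-Glo luminescence after 48 h compound exposure at 37C of HT-1080-NT cells (750/well, RPMI, 5% FBS). % activity scaled between DMSO wells and medium-only wells, then curve-fitted and categorized by curve class.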
KB-V1 cytotox: KB-V1 MDR subline cytotoxicity. KB-V1 MDR cells viability, CellTiter-Glo, 72 h. 400,000 tested, 3.4% active. Potency, µM (top dose mostly 46.1 µM), actives largely listed as cytotoxic. AID 1347076; further: nearly all actives have a fitted effect of over 60% in size
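qHTS viability screen in drug-selected KB-V1 MDR cells: 72 h compound treatment at 37 degrees C, ATP luminescence end point.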
HT1080 IDH1KD tx: toxicity to HT-1080 IDH1 knockdown cells (counter line). HT-1080 IDH1 knockdown viability, ATP luminescence, 48 h. AID 686971. Potency, µM (doses to about 46.1 µM), without a hit: at the highest dose activity, negative = toxicity, hits mostly cytotoxic. 360,000 tested, 2% active;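 further: 0% = DMSO wells and -100% = cell-free medium wells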
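CellTiter-Glo luminescence after 48 h compound exposure at 37 degrees C of IDH1-knockdown HT-1080 cells in 5% FBS RPMI. %Activity scaled between DMSO wells and cell-free media wells, with curves fitted and assigned curve classes.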
The depositor's hits bear a star; i = inactive; u = inconclusive; x = not tested or not shown. The call rests on the fitted dose curve; in most records, active means well fitted curve in the direction sought with a large enough effect; inconclusive means small, poorly fitted or top-dose-only effect, or another doubt; inactive means no such curve, though single readings can be large; an effect the other way counts as inactive or inconclusive. Unless noted, on the % scale 0 is the no-effect control and ±100 the full control effect; potency means the concentration at half of the fitted maximal effect.

SMILES	TDP1 cell CPT	TDP1 cell noCPT	KB-3-1 tox	HT1080-NT tox	KB-V1 cytotox	HT1080 IDH1KD tx
COc1ccccc1N1CCN(C(=O)c2cc3c(=O)n(C)c4ccccc4c3s2)CC1	u	26µM*	i	x	u	x
CCCCCn1c(=O)[nH]c2cc(C(=O)N3CCN(CC)CC3)ccc2c1=O	-27%	-23%	i	2%	i	2%
CCOC(=O)C1CCCN(c2c(C(=O)c3ccccc3)cnc3ccc(OC)cc23)C1 (configuration not stated)	15µM*	21µM*	i	9%	u	17%
Cc1ccc(C)c(N(CC(=O)N/N=C/c2ccc(-c3ccc([N+](=O)[O-])cc3)o2)S(=O)(=O)c2ccccc2)c1	u	u	i	-3%	i	-4%
Cc1ccc(CNC(=O)c2ccc(Cn3c(SCc4ccc(F)cc4)nc4cccnc43)cc2)o1	u	u	i	x	i	x
C[C@@H](CO)NC(=O)c1[nH]cnc1C(=O)Nc1ccc(CNC(=O)OC(C)(C)C)cc1	23µM*	12µM*	i	3%	u	-3%
Cc1cc(C)cc(CC(=O)N2CCC2(C)C(=O)NS(=O)(=O)c2cc(C)ccc2F)c1 (configuration not stated)	5%	2%	i	22%	i	17%
O=C(NCc1ccco1)c1cc(-c2cccs2)nc2ccccc12	u	u	i	-10%	u	-11%
CC(=O)Nc1ccc2c(c1)OCO2	25%	-2%	i	15%	i	16%
COCCCNc1ccn2nc(-c3cc(OC)c(OC)c(OC)c3)cc2n1	u	u	i	-5%	i	22%
Cc1ccccc1CNC(=O)Nc1ccc2c(c1)N(C)C(=O)c1ccccc1S2	16µM*	16µM*	x	x	x	x
O=C(Cc1cccc2c(=O)cc(-c3ccccc3)oc12)OCCN1CCOCC1	-5%	-10%	i	18%	i	1%
O=C(COc1ccc([N+](=O)[O-])cc1)Nc1nc(-c2ccccn2)cs1	4.6µM*	5.8µM*	u	u	u	u
CN1OC[C@@H]2CN(S(=O)(=O)c3cccc(C(F)(F)F)c3)[C@H](c3ccc(-c4cccnc4)cc3)C[C@@H]21	29µM*	21µM*	i	-6%	i	u
O=C1CC(SC(=Nc2ccccc2)Nc2ccccc2)C(=O)N1c1ccc(Cl)c(Cl)c1 (configuration not stated)	u	18µM*	u	u	16µM*	u
CCOC(=O)C1CCN(S(=O)(=O)c2ccccc2[N+](=O)[O-])CC1	28%	7%	i	15%	i	1%
O=c1c2oc3ccccc3c2n(Cc2ccccc2Cl)c(=O)n1Cc1ccco1	16%	22%	i	x	i	x
COc1ccc(CNC(=O)CCNC(=O)C2CCN(S(=O)(=O)c3ccc(OC)cc3)CC2)cc1	-17%	-25%	i	0%	i	-6%
CCOCC(=O)Nc1cccc(-c2nc3cccnc3s2)c1C	-7%	-29%	i	11%	i	18%
COc1ccc(NC(=O)c2cc(-c3cc(F)ccc3OC(C)C)n[nH]2)c(C)c1	u	16µM*	i	4%	i	4%
CCc1nc(N2CCOCC2)c(C#N)c2c1COC(C)(C)C2	u	u	i	0%	i	-4%
CCS(=O)(=O)N1CCc2cc(C(=O)Nc3ccc(C)c(Cl)c3)ccc21	18µM*	13µM*	i	x	i	x
